Results reported in PubChem BioAssay (NCI).
Compounds without any hit were thinned out: in the full panel of roughly 83,000, 20% have a hit.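 Results are percent growth after 48 hours of single-concentration exposure. 100 means growth as in untreated cells, lower positive values show inhibition; negative values down to -100 show cell death.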 A number with no mark means an inactive call. Calls of active or inactive are those of the source. The calls were made as follows: active = growth percent below 10; inactive = the rest.

Columns and labels:
Assay in all cases: NCI-60 one-dose screen, 48 h (100 = growth as untreated, 0 = no growth, -100 = all killed)
HCT-15 colon = conditions: 10 µM unless noted
HT29 colon = conditions: 10 µM unless noted
SNB-75 CNS = conditions: 10 µM unless noted
SNB-19 CNS = conditions: 10 µM unless noted
U251 CNS = conditions: 10 µM unless noted
PC-3 prostate = conditions: 10 µM unless noted
SK-MEL-5 melanoma = conditions: 10 µM unless noted
UACC-62 melanoma = conditions: 10 µM unless noted
LOX IMVI melanoma = conditions: 10 µM unless noted
SK-MEL-28 melanoma = conditions: 10 µM unless noted
SK-MEL-2 melanoma = conditions: 10 µM unless noted
EKVX NSCLC = conditions: 10 µM unless noted
SN12C renal = conditions: 10 µM unless noted
UO-31 renal = conditions: 10 µM unless noted
TK-10 renal = conditions: 10 µM unless noted
ACHN renal = conditions: 10 µM unless noted
CAKI-1 renal = conditions: 10 µM unless noted
A498 renal = conditions: 10 µM
HL-60(TB) leukemia = conditions: 10 µM unless noted
CCRF-CEM leukemia = conditions: 10 µM unless noted

COc1cccc2c1c(C(=O)C(=O)Nc1cc(C)no1)cn2Cc1ccc(F)cc1
growth (HCT-15 colon): 29.5% | growth (HT29 colon): 24.8% | growth (SNB-75 CNS): 53.6% | growth (SNB-19 CNS): 66% | growth (U251 CNS): 51.7% | growth (PC-3 prostate): 62.5% | growth (SK-MEL-5 melanoma): 36.3% | growth (UACC-62 melanoma): 38.7% | growth (LOX IMVI melanoma): 56.1% | growth (SK-MEL-28 melanoma): 68.3% | growth (SK-MEL-2 melanoma): 75.1% | growth (EKVX NSCLC): 78.9% | growth (SN12C renal): 62.2% | growth (UO-31 renal): 57.5% | growth (TK-10 renal): 82.6% | growth (ACHN renal): 88.6% | growth (CAKI-1 renal): 86.7% | growth (A498 renal): 91.1% | growth (HL-60(TB) leukemia): 1.01% (active) | growth (CCRF-CEM leukemia): 66.6%

COc1cc(/C=C/[N+](=O)[O-])c([N+](=O)[O-])cc1OC
growth (HCT-15 colon): -45.2% (active) | growth (HT29 colon): -66% (active) | growth (SNB-75 CNS): 55.3% | growth (SNB-19 CNS): 96.3% | growth (U251 CNS): 15.7% | growth (PC-3 prostate): 51.5% | growth (SK-MEL-5 melanoma): 56.2% | growth (UACC-62 melanoma): -7.94% (active) | growth (LOX IMVI melanoma): -68.1% (active) | growth (SK-MEL-28 melanoma): 38.4% | growth (SK-MEL-2 melanoma): -6.72% (active) | growth (EKVX NSCLC): 65.9% | growth (SN12C renal): 22% | growth (UO-31 renal): -49.5% (active) | growth (TK-10 renal): -18.3% (active) | growth (ACHN renal): -46.4% (active) | growth (CAKI-1 renal): -50% (active) | growth (A498 renal): 109% | growth (HL-60(TB) leukemia): -7.54% (active) | growth (CCRF-CEM leukemia): 5.8% (active)

O=C1Nc2ccccc2C2c3cccn3-c3ccccc3CN12 (stereo unspecified)
growth (HCT-15 colon): 38% | growth (HT29 colon): 11.3% | growth (SNB-75 CNS): 21.1% | growth (SNB-19 CNS): 73.4% | growth (U251 CNS): 14.7% | growth (PC-3 prostate): 48.6% | growth (SK-MEL-5 melanoma): 43.1% | growth (UACC-62 melanoma): 35% | growth (LOX IMVI melanoma): 63% | growth (SK-MEL-28 melanoma): 66.6% | growth (SK-MEL-2 melanoma): 6.54% (active) | growth (EKVX NSCLC): 67.8% | growth (SN12C renal): 69.4% | growth (UO-31 renal): 60% | growth (TK-10 renal): 71.8% | growth (ACHN renal): 81.6% | growth (CAKI-1 renal): 63.4% | growth (A498 renal): 41.1% | growth (HL-60(TB) leukemia): 44.6%

COc1cc2c(cc1OCCCCn1c(-c3cccs3)nc3ccccc31)N=C[C@@H]1CCCN1C2=O
growth (HCT-15 colon): -11.9% (active) | growth (HT29 colon): 2.34% (active) | growth (SNB-75 CNS): -65.4% (active) | growth (SNB-19 CNS): 10.5% | growth (U251 CNS): -2.52% (active) | growth (PC-3 prostate): -4.05% (active) | growth (SK-MEL-5 melanoma): -80% (active) | growth (UACC-62 melanoma): -91.1% (active) | growth (LOX IMVI melanoma): -48.9% (active) | growth (SK-MEL-28 melanoma): -37.4% (active) | growth (SK-MEL-2 melanoma): -52.4% (active) | growth (EKVX NSCLC): 4.43% (active) | growth (SN12C renal): 2.49% (active) | growth (UO-31 renal): -58.3% (active) | growth (TK-10 renal): -22.8% (active) | growth (ACHN renal): -10% (active) | growth (CAKI-1 renal): -22% (active) | growth (A498 renal): -53.9% (active) | growth (HL-60(TB) leukemia): -18.7% (active) | growth (CCRF-CEM leukemia): -25.7% (active)

CCOC(=O)N1CC1
growth (HCT-15 colon): 96.3% | growth (HT29 colon): 97.5% | growth (SNB-75 CNS): 90.8% | growth (SNB-19 CNS): 98.4% | growth (U251 CNS): 96.3% | growth (PC-3 prostate): 88.1% | growth (SK-MEL-5 melanoma): 101% | growth (UACC-62 melanoma): 88.4% | growth (LOX IMVI melanoma): 92.7% | growth (SK-MEL-28 melanoma): 103% | growth (SK-MEL-2 melanoma): 105% | growth (EKVX NSCLC): 84% | growth (SN12C renal): 95.8% | growth (UO-31 renal): 80.7% | growth (TK-10 renal): 112% | growth (ACHN renal): 94.8% | growth (CAKI-1 renal): 95.1%

COc1cc2c(cc1OCCCn1c(-c3ccccn3)nc3ccccc31)N=C[C@@H]1CCCN1C2=O
growth (HCT-15 colon): -22.7% (active) | growth (HT29 colon): -26.7% (active) | growth (SNB-75 CNS): 23.3% | growth (SNB-19 CNS): 27.2% | growth (U251 CNS): -44% (active) | growth (PC-3 prostate): 12.8% | growth (SK-MEL-5 melanoma): -69.7% (active) | growth (UACC-62 melanoma): -75.9% (active) | growth (LOX IMVI melanoma): -7.37% (active) | growth (SK-MEL-28 melanoma): 5.44% (active) | growth (SK-MEL-2 melanoma): -71.1% (active) | growth (EKVX NSCLC): 43.3% | growth (SN12C renal): 26% | growth (UO-31 renal): -53.7% (active) | growth (TK-10 renal): -20.8% (active) | growth (ACHN renal): -64.9% (active) | growth (CAKI-1 renal): -6.53% (active) | growth (A498 renal): -72.1% (active) | growth (HL-60(TB) leukemia): -21.7% (active) | growth (CCRF-CEM leukemia): 5.34% (active)

CN1C(=O)C(=Cc2cn(Cc3ccccc3)c3ccccc23)C(=O)N(C)C1=O
growth (HCT-15 colon): 93% | growth (HT29 colon): 89.5% | growth (SNB-75 CNS): 60.1% | growth (SNB-19 CNS): 90% | growth (U251 CNS): 82.8% | growth (PC-3 prostate): 84.8% | growth (SK-MEL-5 melanoma): 63.4% | growth (UACC-62 melanoma): 34% | growth (LOX IMVI melanoma): 82.6% | growth (SK-MEL-28 melanoma): 99.3% | growth (SK-MEL-2 melanoma): 81.5% | growth (EKVX NSCLC): 82.1% | growth (SN12C renal): 103% | growth (UO-31 renal): 54.3% | growth (TK-10 renal): 4.63% (active) | growth (ACHN renal): 84.5% | growth (CAKI-1 renal): 60.4% | growth (A498 renal): -83.1% (active) | growth (HL-60(TB) leukemia): 64.4% | growth (CCRF-CEM leukemia): 92%

Cc1c(C)c([N+](=O)[O-])c(C)c(C)c1[N+](=O)[O-]
growth (HCT-15 colon): 100% | growth (HT29 colon): 100% | growth (SNB-75 CNS): 113% | growth (SNB-19 CNS): 103% | growth (U251 CNS): 99.2% | growth (PC-3 prostate): 105% | growth (SK-MEL-5 melanoma): 107% | growth (UACC-62 melanoma): 102% | growth (LOX IMVI melanoma): 106% | growth (SK-MEL-28 melanoma): 108% | growth (SK-MEL-2 melanoma): 90.8% | growth (EKVX NSCLC): 98.7% | growth (SN12C renal): 111% | growth (UO-31 renal): 106% | growth (TK-10 renal): 107% | growth (ACHN renal): 106% | growth (CAKI-1 renal): 91.3% | growth (A498 renal): 94.3% | growth (HL-60(TB) leukemia): 109% | growth (CCRF-CEM leukemia): 99.1%
